Assay results taken from ChEMBL document CHEMBL1201862, “PubChem BioAssay data set” (2004).
Hit rate of the full screen: of about 400,000 compounds, about 2,100 (0.53%) were called active. Roughly 14% stayed inconclusive and do not appear here. This is one part of a sample in which actives are shown more often than they occur. No rule for the calls is given here.

These compounds were tested against Ataxin-2 (Homo sapiens) (UniProt Q99700) (assay: qHTS for Inhibitors of ATXN expression.).
Format: functional

Ataxin-2 (Homo sapiens), sequence (Q99700 whole entry): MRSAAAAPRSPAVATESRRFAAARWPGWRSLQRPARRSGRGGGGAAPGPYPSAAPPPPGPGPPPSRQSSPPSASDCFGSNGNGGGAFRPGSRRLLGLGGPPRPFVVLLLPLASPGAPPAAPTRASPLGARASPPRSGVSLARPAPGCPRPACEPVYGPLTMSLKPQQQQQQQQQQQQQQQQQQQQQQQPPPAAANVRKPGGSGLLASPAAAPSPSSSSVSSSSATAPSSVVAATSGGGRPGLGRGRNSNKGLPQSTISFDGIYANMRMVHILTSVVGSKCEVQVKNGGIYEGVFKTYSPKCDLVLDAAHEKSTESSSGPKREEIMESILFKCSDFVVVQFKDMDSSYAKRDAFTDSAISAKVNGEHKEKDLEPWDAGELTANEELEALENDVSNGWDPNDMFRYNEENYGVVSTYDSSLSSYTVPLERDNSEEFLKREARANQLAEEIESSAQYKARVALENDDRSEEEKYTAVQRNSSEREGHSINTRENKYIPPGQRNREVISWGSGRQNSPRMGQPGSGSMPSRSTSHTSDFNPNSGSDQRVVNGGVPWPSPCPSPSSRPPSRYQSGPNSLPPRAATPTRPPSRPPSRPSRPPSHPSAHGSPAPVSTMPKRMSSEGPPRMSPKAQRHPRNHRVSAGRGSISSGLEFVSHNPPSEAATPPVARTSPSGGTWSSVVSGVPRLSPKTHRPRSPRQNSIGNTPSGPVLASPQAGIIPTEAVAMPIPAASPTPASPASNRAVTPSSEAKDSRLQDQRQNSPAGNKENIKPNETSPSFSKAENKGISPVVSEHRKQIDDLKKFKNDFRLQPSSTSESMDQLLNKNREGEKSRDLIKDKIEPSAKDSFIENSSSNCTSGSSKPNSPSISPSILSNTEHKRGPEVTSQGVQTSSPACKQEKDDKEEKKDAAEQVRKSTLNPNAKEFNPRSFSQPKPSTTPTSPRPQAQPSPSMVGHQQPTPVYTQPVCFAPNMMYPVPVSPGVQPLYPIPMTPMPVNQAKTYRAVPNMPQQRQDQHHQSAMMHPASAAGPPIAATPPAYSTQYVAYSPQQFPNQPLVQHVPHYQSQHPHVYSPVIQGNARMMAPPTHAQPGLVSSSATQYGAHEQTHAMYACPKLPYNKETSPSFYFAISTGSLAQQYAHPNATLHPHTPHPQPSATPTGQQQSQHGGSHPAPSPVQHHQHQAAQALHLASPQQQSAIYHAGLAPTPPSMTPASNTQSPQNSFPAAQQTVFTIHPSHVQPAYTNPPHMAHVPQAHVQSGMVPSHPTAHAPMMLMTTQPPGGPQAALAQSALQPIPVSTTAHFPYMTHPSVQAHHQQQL

Structure (SMILES) | Potency
Cc1cc(C)nc(N(C#N)Cc2ccc(Cl)cc2)n1 | inactive
CC(=O)Nc1sc(/C(C#N)=C\c2cccc(Cl)c2)nc1-c1ccc(C)cc1 | inactive
CN(C)CCn1cnc2c(c1=N)C(c1ccccc1)c1ccc3ccccc3c1O2 (stereo not drawn) | 28.2 µM (active)
CN1CCN(c2nc3ccccn3c(=O)c2C=C(C#N)C#N)CC1 | inactive
CN1c2ccccc2Oc2nnc(Cl)cc21 | inactive
CC(N=C(S)N1CCOCC1)c1ccccc1 (stereo not drawn) | inactive
NS(=O)(=O)c1ccc(CCNS(=O)(=O)c2ccc(Cl)s2)cc1 | inactive
O=S(=O)(Nc1ccc(C(O)(C(F)(F)F)C(F)(F)F)cc1)c1cccc2ccccc12 | 44.7 µM (active)
CCOC(=O)C1(Cc2ccccc2C(F)(F)F)CCN(CC(O)CO)CC1 (stereo not drawn) | inactive
O=C(COc1ccc(F)cc1Cl)NC1CCCCCC1 | inactive
C=CC[C@H](CC(=O)N(CCO)Cc1ccccc1)C(=O)N[C@H](COC(=O)[C@@H](CC=C)Cc1ccc(F)cc1)C(C)(C)C | 28.2 µM (active)
COc1cccc2sc(N(CCCN(C)C)C(=O)C(c3ccccc3)c3ccccc3)nc12 | 39.8 µM (active)
Cc1occc1C(=O)N1CCC2(CCCN(Cc3ccc(F)c(F)c3)C2)C1 (stereo not drawn) | inactive
Cc1ccc2nc3c(cc(C(=O)NCCc4ccccc4)c(=N)n3CC3CCCO3)c(=O)n2c1 (stereo not drawn) | inactive
CCN1CCN(Cc2ccc(NC(=O)c3ccc(C)c(NC(=O)c4cncc(-c5cccs5)c4)c3)cc2C(F)(F)F)CC1 | 20 µM (active)
COc1ccc(C(=O)N/N=C\c2coc3ccccc3c2=O)cc1 | inactive
CC(Sc1nc(-c2ccc(F)cc2)cs1)C(=O)N1c2ccccc2CC1C (stereo not drawn) | inactive
CC(C)CN(CC(C)C)CC(O)Cn1cc(/C=C/C(=O)c2ccccc2)c2ccccc21 (stereo not drawn) | inactive
Cc1ccc(C(=O)Nc2nc(C(N)Cc3ccc(C(F)(F)F)cc3)cs2)cc1 (stereo not drawn) | 39.8 µM (active)
O=C1CC(c2ccccc2Cl)=NN(c2ncnc3ccccc23)C1=O | inactive
COc1cc(Cl)cc(/C=N\NC(=O)c2ccc3c(c2)OCO3)c1O | inactive

Structure (SMILES) | Potency
COC(=O)C1=C(C)NC(=O)NC1c1ccc(N2CCC(c3ccccc3)=N2)cc1 (stereo not drawn) | inactive
COc1ccccc1NC(=O)CN1CCN(CC(=O)Nc2ccc(Cl)c(C(F)(F)F)c2)CC1 | 44.7 µM (active)
COc1ccc(C(=O)Nc2nc3n(n2)C(c2ccc(F)cc2)C=C(c2ccc(Cl)cc2)N3)cc1 (stereo not drawn) | inactive
Cc1csc(NC(=O)c2cc(O)nc3ccc(S(=O)(=O)N4CCOCC4)cc23)n1 | inactive
COCCN(C(=O)Cc1cccs1)C(C(=O)NCc1ccc(OC)cc1)c1ccc(C(C)C)cc1 (stereo not drawn) | 39.8 µM (active)
N#Cc1cc2c(=O)n3ccccc3nc2n(CCCN2CCOCC2)c1=O | inactive
Cc1c(Cc2ccccc2)c(=O)oc2cc(OC(=O)c3ccccc3)ccc12 | inactive
CSCCC1NC(=O)N(CC(=O)Nc2ccc(Br)cc2Br)C1=O (stereo not drawn) | inactive
COc1ccc(C)cc1NC(=O)c1sc2ncnc(N3CCN(c4ccccn4)CC3)c2c1C | inactive
Cc1ccccc1N=C(S)NNC(=O)c1cccc(Br)c1 | inactive
O=C(O)c1cc(-c2ccc(/C=C3/SC(=S)N(Cc4ccccc4)C3=O)o2)ccc1Cl | inactive
CCN(CC)c1ccc(-n2nc3cc(C)c(NC(=O)c4ccccc4F)cc3n2)cc1 | inactive
CC(=O)c1sc2nc(C)c3c(c2c1N)CCCC3 | inactive
O=Cc1ccc(O)c2ncccc12 | inactive
Cc1ccc2[nH]c3c(c2c1)CN(C(=O)CN1CCCCC1)CC3 | inactive
O=C(N/N=C/c1cccnc1)c1ccccc1OCc1ccc(Br)cc1 | inactive
O=C(NNC(=O)c1cc(-c2ccc(Br)cc2)nc2ccccc12)c1csc(N2CCOCC2)n1 | inactive
CCCn1nc(NC(=O)c2ccco2)c2cc3ccccc3nc21 | inactive
CCCCCCCN(C(=O)CCl)c1cccc(C)c1 | 14.1 µM (active)
S=C(Nc1ccc(Cl)c(Cl)c1)NC1CCN(Cc2ccccc2)CC1 | 28.2 µM (active)
OC(c1ccccc1)(c1nc(-c2cc(F)cc(F)c2)cs1)C(F)(F)F (stereo not drawn) | 35.5 µM (active)

Structure (SMILES) | Potency
Cc1cc(C)c2cc(N)c(Cl)nc2n1 | inactive
O=C(NCc1nc2ccccc2[nH]1)C1=C[C@@H](c2ccc(Br)cc2)C[C@@H](OCCCCO)O1 | 31.6 µM (active)
COc1ccccc1C1C2=C(CC(C)(C)CC2=O)N(CC(=O)O)C2=C1C(=O)CC(C)(C)C2 | inactive
CCCCc1c(Cc2ccccc2)ncn1CCc1ccccc1OC | 15.8 µM (active)
COc1ccccc1/C=C1\SC(=S)N(CCC(=O)NC2=NCCS2)C1=O | inactive
O=C(Nc1cccc2c1C(=O)NC2=O)c1ccccc1[N+](=O)[O-] | inactive
Fc1ccc(NC(=S)N2CCSC2c2cccs2)cc1 (stereo not drawn) | inactive
O=c1cc(CN2CCOCC2)c2cc(Cl)c(O)cc2o1 | inactive
C/N=c1\scc(C)n1/N=C/c1cc(Br)c(O)c(Br)c1 | inactive
COCCNC(=O)/C(=C/c1ccccc1Cl)c1ccccc1 | inactive
O=C1[C@@H](c2ccccc2)[C@@H](c2ccccc2)N1c1cccnc1 | 25.1 µM (active)
CCOC(=O)c1cc([N+](=O)[O-])cc([N+](=O)[O-])c1Sc1[nH]cnc2ncnc1-2 | 29.9 µM (active)
CC(C)Cn1nc(NC(=O)c2cccs2)c2cc3ccccc3nc21 | inactive
N#Cc1c(N2CCCCC2)nc(N)c2c(N)nc3c(c12)CC(CCl)O3 (stereo not drawn) | inactive
CN(C)S(=O)(=O)c1cccc(NC(=O)CSc2cccc3cccnc23)c1 | 39.8 µM (active)
COc1ccc(/C=C2\Oc3cc(OCC(=O)N4CCC(C(=O)O)CC4)ccc3C2=O)c(OC)c1 | inactive
COc1cccc(-c2ccc3c(N)c(C(=O)Nc4ccccc4C)sc3n2)c1 | inactive
COc1ccc2c(c1)CCc1cn3nc(C)cc3nc1-2 | inactive
COc1ccc(C)cc1NC(=O)CN(C)S(=O)(=O)c1ccc2c(c1)CC(C)N2C(C)=O (stereo not drawn) | inactive
COc1ccc(-n2c(=O)c3ccccc3n(CC(=O)Nc3cccc(OC)c3)c2=O)cc1 | 39.8 µM (active)
Cc1c(C(=O)/C=C/N(C)C)nnn1-c1ccc(Cl)cc1C#N | inactive
